Several values for one entry are separate records, joined by “and”; a condition that tells them apart may be missing. Equal entries are not always repeated. Structures can show the parent of a compound that is named as a salt. Hit rate of the full screen: of about 5,800 compounds, about 620 (11%) showed activity. Many of the other results were omitted from the sample, so actives are more common in it than they were. Values without a mark were called inactive.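 The calls were made as follows: active = score above a cut-off or among the top three wells of a plate; in these data no inactive exceeds 0.85.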
Tested on: primary human hepatic stellate cells (donor 1)
Assay: scaled lipid accumulation score (0 = DMSO-like, 1 = nortriptyline-like); higher = stronger HSC inactivation (lipid re-accumulation), active = hit call of the paper
Details: 48 h
[1] = library stock concentration: 1 mM
[2] = library stock concentration: 10 mM
[3] = library stock concentration: 3.33 mM

For `CC(C)(C)OC(=O)Nc1ccc(-c2cc(C(=O)NCCCCCCC(=O)NO)no2)cc1`, the “scaled lipid accumulation score” value [1] was at most 0.
With `CC(=O)OCC(=O)[C@@]1(O)CC[C@H]2[C@@H]3C[C@H](C)C4=CC(=O)C=C[C@]4(C)[C@H]3[C@@H](O)C[C@@]21C` the “scaled lipid accumulation score” value [2] was at most 0.
With `Br.Br.CN(CCc1ccc(Cl)c(Cl)c1)CCN1CCCC1` [BD 1008 dihydrobromide] the “scaled lipid accumulation score” value [2] was 0.882 (active).
With `CN1CCN(CCc2ccc(Cl)c(Cl)c2)CC1` [BD 1063 dihydrochloride] the “scaled lipid accumulation score” value [2] was 0.684.
With `COc1ccc(CCN(C)CCc2ccc(OC)c(OC)c2)cc1OC` [YS-035 hydrochloride] the “scaled lipid accumulation score” value [2] was 0.011 and 0.112.
For `C[C@H](NCc1ccc(OCc2cccc(F)c2)cc1)C(N)=O` [Safinamide Mesylate], the “scaled lipid accumulation score” value [3] was at most 0 and the “scaled lipid accumulation score” value [2] was at most 0.
With `CC(C)OC(=O)CCC/C=C/C[C@H]1C(=O)C[C@@H](O)[C@@H]1/C=C/[C@@H](O)COc1cccc(C(F)(F)F)c1` [9-keto Fluprostenol isopropyl ester] the “scaled lipid accumulation score” value [1] was at most 0.
For `C=C1C[C@@H](O)[C@H](/C=C/[C@@H](O)C(C)(C)CCCC)[C@H]1C/C=C\CCCC(=O)O` [9-deoxy-9-methylene-16,16-dimethyl Prostaglandin E2], the “scaled lipid accumulation score” value [1] was at most 0.
`CCOC(=O)c1cnc2ccc(-c3cncc(NS(=O)(=O)c4ccccc4)c3)cn12` [listing 1 of 2 here] was tested, and the “scaled lipid accumulation score” value [3] was 0.492.
With `CCOC(=O)c1cnc2ccc(-c3cncc(NS(=O)(=O)c4ccccc4)c3)cn12` [listing 2 of 2 here] the “scaled lipid accumulation score” value [2] was 0.915 (active).
With `CCCCC[C@H](O)/C=C/[C@H]1C(=O)C[C@H](O)[C@@H]1C/C=C\CCCC(=O)NCCO` [Prostaglandin D2 Ethanolamide] the “scaled lipid accumulation score” value [1] was at most 0.
With `CCC(C)C1OC2(CCC1C)CC1CC(CC=C(C)C(OC3CC(OC)C(OC4CC(OC)C(O)C(C)O4)C(C)O3)C(C)C=CC=C3COC4C(O)C(C)=CC(C(=O)O1)C34O)O2` (stereo not drawn) [Ivermectin] the “scaled lipid accumulation score” value [3] was 0.007 and the “scaled lipid accumulation score” value [2] was 0.198.
With `CCC(=O)NC[C@H](Cc1ccc(OCCc2nc(-c3ccccc3)oc2C)cc1)N/C(C)=C\C(=O)c1ccc(C(F)(F)F)cc1` the “scaled lipid accumulation score” value [2] was at most -0.001.
For `NC[C@H]1CC[C@H](C(=O)Oc2ccc(CCC(=O)O)cc2)CC1`, the “scaled lipid accumulation score” value [2] was at most 0.
`COC(=O)N[C@@H](C)CNc1nccc(-c2cn(C(C)C)nc2-c2cc(Cl)cc(NS(C)(=O)=O)c2F)n1` was tested, and the “scaled lipid accumulation score” value [3] was at most -0.009 and the “scaled lipid accumulation score” value [2] was 0.655.
`CNCCCC12CCC(c3ccccc31)c1ccccc12.Cl` [Maprotiline hydrochloride] [listing 1 of 2 here] was tested, and the “scaled lipid accumulation score” value (library stock concentration: 6.4 mM) was 1.05 (active) and the “scaled lipid accumulation score” value [2] was 0.918 (active) and 1.23 (active).
For `CNCCCC12CCC(c3ccccc31)c1ccccc12.Cl` [Maprotiline hydrochloride] [listing 2 of 2 here], the “scaled lipid accumulation score” value [2] was 1.59 (active).
`CNCCC[C@]12CC[C@H](c3ccccc31)c1ccccc12.Cl` [Maprotiline hydrochloride] was tested, and the “scaled lipid accumulation score” value was 0.944 (active).
`CNCCCC12CCC(c3ccccc31)c1ccccc12.Cl` [Maprotiline HCl] was tested, and the “scaled lipid accumulation score” value [2] was 1.31 (active).
